MEKK2wt PB1 HTS: raises or lowers MEK5 binding to wildtype human MEKK2 PB1 domain; bead flow cytometry, Alexa488-MEK5 binding to MEKK2 WT; actives lie on both sides; binding response (% of control), % at 10 µM; actives 1.1% (n = 290,000); AID 1531; in the data active means binding response below about 67% or above about 130%
MEKK3 PB1 HTS: MEKK3-MEK5 PB1 interaction, increase or decrease; bead-based flow cytometry, Alexa488-MEK5 binding to MEKK3; actives lie on both sides; 0 = blocked by unlabeled MEK5, 100 = vehicle; binding response (% of control), % at 10 µM; actives 1.4% (n = 290,000); AID 1529;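 active means binding response more than 3 SD above or below the average of its plate-row segment, actives on both sides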;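 further: Alexa488 bead fluorescence after subtracting the streptavidin-only scavenger bead signal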
Target sequence (Q99759 whole entry, looked up): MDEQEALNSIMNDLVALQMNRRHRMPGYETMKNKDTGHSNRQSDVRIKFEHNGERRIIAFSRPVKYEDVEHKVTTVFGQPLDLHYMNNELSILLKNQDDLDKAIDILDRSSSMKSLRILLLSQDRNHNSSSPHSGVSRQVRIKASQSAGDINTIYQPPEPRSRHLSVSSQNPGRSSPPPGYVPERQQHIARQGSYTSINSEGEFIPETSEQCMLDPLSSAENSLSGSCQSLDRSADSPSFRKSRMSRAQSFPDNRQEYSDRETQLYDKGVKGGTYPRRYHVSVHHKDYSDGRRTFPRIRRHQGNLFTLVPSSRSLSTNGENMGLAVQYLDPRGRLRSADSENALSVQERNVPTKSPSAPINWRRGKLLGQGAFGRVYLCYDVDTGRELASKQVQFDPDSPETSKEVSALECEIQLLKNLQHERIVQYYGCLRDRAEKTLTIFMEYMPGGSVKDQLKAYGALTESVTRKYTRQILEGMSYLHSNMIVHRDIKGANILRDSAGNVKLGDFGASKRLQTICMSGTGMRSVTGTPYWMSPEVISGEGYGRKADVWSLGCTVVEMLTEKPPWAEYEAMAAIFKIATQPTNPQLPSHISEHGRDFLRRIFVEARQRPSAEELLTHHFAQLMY
CendR NRP1 mod: alters CendR peptide binding to human NRP-1. O14786. FAM-RPARPAR peptide binding to NRP-1, fluorescence polarization. inhibition, % at 25 µM. actives 0.85% (n = 360,000). AID 602438;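 active means inhibition or corrected inhibition above about 18%, plus a signal ratio from 0.5 to 1.5, limit read from the data, passing the limit was not always enough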
MEKK2mut PB1 HTS: signal of MEK5 binding to mutant human MEKK2 PB1 domain; bead flow cytometry, Alexa488-MEK5 binding to MEKK2 mutant; percent response, % at 10 µM; actives 0.35% (n = 290,000); in the data active means percent response above about 24%, passing the limit was not always enough
SKN-1 inh: blocks SKN-1 activity in C. elegans; inhibition, % at 21.8 µM; C. elegans VP596 Pgst-4::GFP/RFP ratio, acrylamide-induced, 24 h; actives 0.49% (n = 360,000); AID 624304;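 active means interference check ratio from 0.5 to 1.5 plus GFP to RFP signal ratio inhibition reaching or exceeding a fixed threshold, cut at about 30% in these data, passing the limit was not always enough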
MEKK2wt confirm: raises or lowers MEK5 binding to wildtype human MEKK2, retest | actives 2.4% (n = 5,900) | AID 1892 | bead flow cytometry, Alexa488-MEK5 binding to MEKK2 WT; actives lie on both sides | binding response (% of control), % at 10 µM | shares compounds with MEKK3 PB1 HTS; in the data active means binding response below about 16% or above about 210%; inactive means in between
MEKK2mut confirm: signal of MEK5 binding to mutant human MEKK2, retest. shares compounds with MEKK3 PB1 HTS. actives 2% (n = 5,900). AID 1893. bead flow cytometry, Alexa488-MEK5 binding to MEKK2 mutant. percent response, % at 10 µM; in the data active means percent response mostly above about 71%, no sharp cut-off; inactive means mostly below about 38%;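 further: higher means compound restores mutant binding toward wildtype level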
MEKK3 confirm: MEKK3-MEK5 PB1 inhibition, single concentration confirmation; shares compounds with MEKK3 PB1 HTS; binding response (% of control), % at 10 µM; bead flow cytometry, Alexa488-MEK5 binding to MEKK3; hits give low values; actives 1.8% (n = 5,900); AID 1894;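 active means binding response below 72% of control, or above a set upper limit, though filed actives all read lower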
Numbers stand for hits; [ ] = remark or other dose. Sampled rows, rich in hits. Any-hit rate of the full collection: about 3.2%.

`CCN(CC(O)Cn1c2ccccc2c2ccccc21)S(=O)(=O)c1ccc(C)cc1` (stereo not drawn) gave MEKK2wt PB1 HTS inactive, MEKK3 PB1 HTS 125, CendR NRP1 mod inactive, MEKK2mut PB1 HTS inactive, SKN-1 inh inactive, MEKK2wt confirm inactive, MEKK2mut confirm inactive and MEKK3 confirm inactive.
CC(C)[C@H](NC(=O)c1ccccc1)C(=O)OCC(=O)c1ccccc1F was read as MEKK2wt PB1 HTS inactive, MEKK3 PB1 HTS inactive, CendR NRP1 mod inactive, MEKK2mut PB1 HTS inactive and SKN-1 inh inactive.
O=C(O)CCN1C(=O)C2C3CC(C2C1=O)C1C(c2ccccc2)c2sc(=O)n(-c4ccccc4)c2SC31 (stereo not drawn) was read as MEKK2wt PB1 HTS inactive, MEKK3 PB1 HTS 129.0, CendR NRP1 mod inactive, MEKK2mut PB1 HTS inactive, SKN-1 inh inactive, MEKK2wt confirm inactive, MEKK2mut confirm inactive and MEKK3 confirm inactive.
`CC1C(=O)N(Cc2cn(Cc3ccco3)nn2)CCS(=O)(=O)N1Cc1ccc(-c2ccc(Cl)cc2)cc1` (stereo not drawn) gave CendR NRP1 mod inactive and SKN-1 inh inactive.
`CC1CCCN(CCOCCSc2ccccc2)C1` (stereo not drawn) gave MEKK2wt PB1 HTS inactive, MEKK3 PB1 HTS 133, CendR NRP1 mod inactive, MEKK2mut PB1 HTS inactive, SKN-1 inh inactive, MEKK2wt confirm inactive, MEKK2mut confirm inactive and MEKK3 confirm inactive.
For Cc1ccc(OCCOc2ccc(Cl)cc2Cl)c([N+](=O)[O-])n1 the results were MEKK2wt PB1 HTS 165, MEKK3 PB1 HTS inactive, CendR NRP1 mod inactive, MEKK2mut PB1 HTS inactive, SKN-1 inh inactive, MEKK2wt confirm inactive, MEKK2mut confirm inactive and MEKK3 confirm inactive.
Cc1ccccc1OCC(=O)NCC(=O)OCc1ccc(Br)cc1 was read as MEKK2wt PB1 HTS inactive, MEKK3 PB1 HTS inactive, CendR NRP1 mod inactive, MEKK2mut PB1 HTS inactive and SKN-1 inh inactive.
CNCCC(Oc1ccc(C(F)(F)F)cc1)c1ccccc1 (stereo not drawn) was read as MEKK2wt PB1 HTS 139, MEKK3 PB1 HTS inactive, CendR NRP1 mod inactive, MEKK2mut PB1 HTS inactive, SKN-1 inh inactive, MEKK2wt confirm inactive, MEKK2mut confirm inactive and MEKK3 confirm inactive.
Screening CC(=O)Nc1ccc(S(=O)(=O)N(C)Cc2ccccc2)cc1 returned MEKK2wt PB1 HTS inactive, MEKK3 PB1 HTS inactive, CendR NRP1 mod inactive, MEKK2mut PB1 HTS inactive and SKN-1 inh inactive.
Screening COc1cccc(CCN2CCC(CNS(=O)(=O)c3cc(-c4cc(C)no4)ccc3OC)CC2)c1 returned MEKK2wt PB1 HTS inactive, MEKK3 PB1 HTS inactive, CendR NRP1 mod inactive, MEKK2mut PB1 HTS inactive and SKN-1 inh inactive.
For COc1cc2c3nnc(-c4ccc(F)cc4)c-3cn(Cc3ccccc3)c2cc1OC the results were MEKK2wt PB1 HTS 178.0, MEKK3 PB1 HTS inactive, CendR NRP1 mod inactive, MEKK2mut PB1 HTS 46.0, SKN-1 inh inactive, MEKK2wt confirm inactive, MEKK2mut confirm inactive and MEKK3 confirm inactive.
`CN1C(=O)C(=O)/C(=C(/O)c2ccccc2)C1c1ccc([N+](=O)[O-])cc1` (stereo not drawn) gave MEKK2wt PB1 HTS inactive, MEKK3 PB1 HTS inactive, CendR NRP1 mod inactive, MEKK2mut PB1 HTS inactive and SKN-1 inh inactive.
CC(=O)Nc1nonc1NC(C)=O was read as MEKK2wt PB1 HTS 3.0[inhibitor], MEKK3 PB1 HTS 2.0[inhibitor], CendR NRP1 mod inactive, MEKK2mut PB1 HTS inactive, SKN-1 inh inactive, MEKK2wt confirm inactive, MEKK2mut confirm inactive and MEKK3 confirm inactive.
Screening COc1ccc(-n2cc(CNC3CCN(C)CC3)c(-c3cccc(F)c3)n2)cc1 returned MEKK2wt PB1 HTS 169, MEKK3 PB1 HTS inactive, CendR NRP1 mod inactive, MEKK2mut PB1 HTS inactive, SKN-1 inh inactive, MEKK2wt confirm inactive, MEKK2mut confirm inactive and MEKK3 confirm inactive.
`CCOC(=O)c1c(NC(=O)COC(=O)CCOc2cc(C)ccc2C)sc(C(=O)N(C)C)c1C` gave CendR NRP1 mod inactive and SKN-1 inh inactive.
`CC(Sc1ccccc1)C(=O)Nc1ccc(N2CCOCC2)cc1` (stereo not drawn) gave MEKK2wt PB1 HTS inactive, MEKK3 PB1 HTS inactive, CendR NRP1 mod inactive, MEKK2mut PB1 HTS inactive and SKN-1 inh inactive.
COc1ccc(CCNC(=O)CCc2cn(C)c3ccccc23)c(OC)c1OC was read as MEKK2wt PB1 HTS inactive, MEKK3 PB1 HTS inactive, CendR NRP1 mod inactive, MEKK2mut PB1 HTS 27, SKN-1 inh inactive, MEKK2wt confirm inactive, MEKK2mut confirm inactive and MEKK3 confirm inactive.
For COc1ccc(S(=O)(=O)N2CCC[C@H]2C(=O)N2CCC[C@H]2C(=O)N[C@@H](C)c2ccccc2)cc1C the results were CendR NRP1 mod inactive and SKN-1 inh inactive.
CCOc1ccc(/C=C/c2nc(C#N)c(NCCCOC)o2)cc1 was read as MEKK2wt PB1 HTS inactive, MEKK3 PB1 HTS inactive, CendR NRP1 mod inactive, MEKK2mut PB1 HTS inactive and SKN-1 inh inactive.
`Nc1ncnc2c1ncn2[C@@H]1O[C@H](C(=O)N2CCN(c3ccc(Cl)cn3)CC2)[C@@H](O)[C@H]1O` gave CendR NRP1 mod inactive and SKN-1 inh inactive.
`CCCCOC(=O)c1ccc(NC(=O)C(=O)NCc2ccco2)cc1` gave MEKK2wt PB1 HTS inactive, MEKK3 PB1 HTS 136, CendR NRP1 mod inactive, MEKK2mut PB1 HTS inactive, SKN-1 inh inactive, MEKK2wt confirm inactive, MEKK2mut confirm inactive and MEKK3 confirm inactive.
`Cc1cc2ccccc2n1CCNC(=O)c1cccs1` gave MEKK2wt PB1 HTS 9.0[inhibitor], MEKK3 PB1 HTS 34[inhibitor], CendR NRP1 mod inactive, MEKK2mut PB1 HTS inactive, SKN-1 inh 46, MEKK2wt confirm inactive, MEKK2mut confirm inactive and MEKK3 confirm 70.
COc1ccc(NC(=O)c2nc[nH]c2C(=O)N2CCC(C)CC2)cc1 was read as MEKK2wt PB1 HTS inactive, MEKK3 PB1 HTS 75[inhibitor], CendR NRP1 mod 25, MEKK2mut PB1 HTS inactive, SKN-1 inh inactive, MEKK2wt confirm inactive, MEKK2mut confirm inactive and MEKK3 confirm inactive.
COCCn1c(=O)[nH]c2cc(C(=O)NCCc3ccc(OC)c(OC)c3)ccc2c1=O was read as MEKK2wt PB1 HTS inactive, MEKK3 PB1 HTS inactive, CendR NRP1 mod inactive, MEKK2mut PB1 HTS inactive and SKN-1 inh inactive.
For O=S(=O)(NCc1ccco1)c1cccc(S(=O)(=O)N2CCOCC2)c1 the results were MEKK2wt PB1 HTS 2.0[inhibitor], MEKK3 PB1 HTS 2.0[inhibitor], CendR NRP1 mod inactive, MEKK2mut PB1 HTS inactive, SKN-1 inh inactive, MEKK2wt confirm inactive, MEKK2mut confirm inactive and MEKK3 confirm inactive.
